Hits are enriched below; roughly 2% of the tested compounds scored in any of these assays.
IL2 activator = IL-2 activation; activation, % (series mostly up to about 46 µM); 0.065% of 360,000 active; IL-2 activation reporter assay, cell-based qHTS; stimulated with anti-CD3/CD4/CD28 beads; in transgenic mouse T cells; in the data active = activation above about 50%; inconclusive = mostly about 30% to 49%; note: 0% is about no effect
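Unstimulated transgenic mouse T cells; 60-min compound exposure; bead-based TCR/CD4/CD28 stimulation; 18 h culture, 37 degrees C; dual fluorescence (EGFP, DsRed) plate cytometry.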
NPSR antagonist = blocks cAMP signaling of the human neuropeptide S receptor; CHO-NPSR cells, cAMP TR-FRET, antagonist mode; Potency, µM (doses to about 38.3 µM), for inactives: top-dose activity change, negative = inhibition, actives largely listed as inhibitors; 1% of 220,000 active; AID 1461; note: potency is the fitted concentration of half-maximal effect; % is set by controls: 0 for no effect and ±100 for the full control effect; nearly all actives have a fitted effect of over 50% in size
PKM2 act = activators of human pyruvate kinase M2. purified PKM2, Kinase-Glo ATP luminescence, activation; response scale: 0% is enzyme alone, no compound. Potency, µM (top dose mostly 57.5 µM), for inactives: at the highest dose activation, hits mostly activators. 0.34% of 260,000 active; note: potency is the fitted concentration of half-maximal effect; % is set by controls: 0 for no effect and ±100 for the full control effect; nearly all actives have a fitted effect of over 55% in size
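Purified hPK-M2 (>95%) run at intermediate activity with 0.1 mM ADP and 0.5 mM PEP in 50 mM imidazole pH 7.2, KCl, MgCl2; 1 h room temperature. ATP formed read by Kinase-Glo luminescence; normalized to uninhibited and no-enzyme controls.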
ClpP mod = qHTS Assay for Activators of ClpP; ATP-dependent Clp protease proteolytic subunit (Bacillus subtilis (strain 168)), P80244; purified B. subtilis ClpP, FRET peptide cleavage, 20 min; Potency, µM (highest dose often 57.5 µM), for inactives: at the top dose activity change, negative = active; 1.9% of 340,000 active; AID 651965, 2013; active = well fitted falling curve with a large enough effect; inconclusive = small, poorly fitted or top-dose-only effect; inactive = no such curve, though single readings can be large or run the other way; note: potency is the fitted concentration of half-maximal effect; the source files actives as falling curves though it sought activators and does not explain the sign; nearly all actives have a fitted effect of over 65% in size
Target sequence (P80244 whole entry, looked up): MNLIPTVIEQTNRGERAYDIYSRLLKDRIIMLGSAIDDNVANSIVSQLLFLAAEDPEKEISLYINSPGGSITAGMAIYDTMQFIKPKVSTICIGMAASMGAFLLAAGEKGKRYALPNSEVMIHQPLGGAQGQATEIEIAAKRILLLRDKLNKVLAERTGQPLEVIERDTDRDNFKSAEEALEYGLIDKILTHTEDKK
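Purified B. subtilis ClpP, 10 microg/mL final in Tris/HCl pH8 with KCl, BSA, glycerol and Tween-20, cleaved an Abz/nitrotyrosine-quenched decapeptide. Fluorescence (ex 320, em 430) was read at 0 and 20 min at room temperature. Delta was normalized to 5.8 microM ADEP and DMSO/no-enzyme controls.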
* hit, by the source's call; ? = inconclusive; / = no result shown; [ ] = remark or other dose. Unless noted, calls come from the whole dose curve; as a rule, active = well fitted curve in the direction sought with a large enough effect; inconclusive = small, poorly fitted or top-dose-only effect, or another doubt; inactive = no such curve, though single readings can be large; an effect the other way counts as inactive or inconclusive.

SMILES | IL2 activator | NPSR antagonist | PKM2 act | ClpP mod
Cc1cccc(-c2noc(-c3cccnc3NCc3ccc(Cl)cc3)n2)c1 | / | / | / | -19%
COc1ccc(S(=O)(=O)N2CCC(C(=O)NCCC(=O)Nc3cccc(OC)c3)CC2)cc1 | -3 | / | / | 1%
O=C(NCc1cccnc1)/C(=C\c1ccc(-c2ccc(Cl)c(Cl)c2)o1)S(=O)(=O)c1ccccc1 | -3 | 13µM* | 10% | -7%
COc1ccccc1NC(=O)CCCCCN1C(=O)c2cccc([N+](=O)[O-])c2C1=O | 1 | / | -9% | 0%
CCC1CCCCN1CCCNC(=O)c1ccc2c(c1)N(Cc1cccc(C)c1)C(=O)c1ccccc1S2(=O)=O (stereo not drawn) | / | / | / | 2%
CCN1CCN(C(=O)c2cc(-c3cccnc3)nc3ccc(Br)cc23)CC1 | 0 | 13%[46.1 µM] | 3% | 0%
CCOC(=O)COc1c(-c2ccc(OC)cc2)oc2ccccc2c1=O | 0 | -28%[46.1 µM] | -7% | 32µM*
COc1ccc(-c2nc3cc(NC(=O)Cc4ccc(Cl)cc4)ccc3o2)cc1OC | / | / | / | 5%
CCOc1cc(S(=O)(=O)NCC2OCCc3ccccc32)c(OCC)cc1-n1cnnn1 (stereo not drawn) | -3 | -10%[7.67 µM] | 27% | 13µM*
Cn1c(SCC(=O)O)nnc1-c1ccc(NC(=O)c2ccc(Cl)c(Cl)c2)cc1 | 1 | -6% | -4% | /
OC(CNCc1ccco1)COc1ccccc1 (stereo not drawn) | -5 | -3%[46.1 µM] | -2% | 14µM*
O=C(Cn1c(=O)sc2ccccc21)NCc1ccccn1 | -1 | -11%[46.1 µM] | 1% | -2%
COC(=O)C1=CN(C)C=C(C(=O)OC)C1c1ccsc1 | 0 | -12%[46.1 µM] | 1% | 7.9µM*
Cc1ccnc(N2C(=O)c3ccccc3C2O)c1 (stereo not drawn) | -3 | -3%[46.1 µM] | -58% | -11%
COc1cc(C(=O)NC(C)c2cccc3ccccc23)cc(OC)c1OC (stereo not drawn) | 0 | / | 2%[11.5 µM] | 3%
COc1ccc(NC(=O)CCNC(=O)C2CCN(S(=O)(=O)c3ccc(F)cc3)CC2)cc1OC | -3 | / | 4.5µM* | -1%
CCCCCCCCNc1ccccc1S(=O)(=O)NCc1ccccc1 | -1 | / | / | 32µM*
COC(=O)c1ccc(-c2ccc(CNCC(O)c3ccccc3)o2)cc1 (stereo not drawn) | -2 | -14%[46.1 µM] | 0% | 16µM*
COc1ccc2[nH]c3c(c2c1)CCN1C(=O)C(CC(=O)NCC24CC5CC(CC(C5)C2)C4)C[C@H](C(=O)N2CCOCC2)[C@@]31CCC1CCCC1 (stereo partly drawn) | -1 | / | / | -1%
O=C(C(Cc1ccccc1)N1C(=O)C2C3C=CC(C3)C2C1=O)N1CCCCC1 (stereo not drawn) | 2 | 16%[46.1 µM] | -1% | 20µM*
COCCNc1nc(N)c([N+](=O)[O-])c(NCC2CCCO2)n1 (stereo not drawn) | 3 | 14% | -8% | 25µM*
CCN(CC)CCN1CCn2c3c(c4cc(C)ccc42)CCCC31 (stereo not drawn) | -1 | 0% | 0% | -7%
O=C1CSC(c2cn(-c3ccccc3)nc2-c2cc3ccccc3o2)N1Cc1ccccc1 (stereo not drawn) | 0 | ? | 0% | 1%
CCOC(=O)c1c(CSc2ccc(CC)cc2)oc2ccc(O)c(CN(C)C)c12 | -1 | / | / | /
N#CC1=C(N)N(c2ccccc2)C(c2ccco2)C1(C#N)C#N (stereo not drawn) | 0 | -8%[46.1 µM] | 5% | 14µM*
SMILES | IL2 activator | NPSR antagonist | PKM2 act | ClpP mod
CCc1ccc(S(=O)(=O)c2cn(Cc3ccccc3)c3cc(N4CCCC4)c(F)cc3c2=O)cc1 | / | / | / | 2.8µM*
CC1C(=O)N(Cc2cn(Cc3ccco3)nn2)CCS(=O)(=O)N1Cc1ccc(-c2ccccc2Cl)cc1 (stereo not drawn) | -1 | / | / | -2%
O=C1ON=C(c2cccc([N+](=O)[O-])c2)/C1=C/c1ccc(O)cc1 | 1 | 10µM* | 25% | /
NS(=O)(=O)c1cccc(NC(=O)CSc2nc3ccc(Cl)cc3[nH]2)c1 | 0 | -1% | -13% | 14µM*
COc1cc2c(cc1OC)-c1cc(Nc3ccccc3)nc(=O)n1CC2 | -2 | 16% | -7% | 1%
COc1cc(/C=C/c2cccc[n+]2C)ccc1OCC(=O)Nc1ccccc1C | 0 | / | -1% | /
COc1cc2cc(C(c3nnnn3C(C)(C)C)N3CCc4ccccc43)c(=O)[nH]c2cc1OC (stereo not drawn) | 3 | -22%[46.1 µM] | 0% | 17%
COc1ccc(OC)c(CCNC(=O)c2cc3cccc4c3n2CCS4)c1 | / | / | / | 32µM*
CCOC(=O)Cc1c(C)c2ccc(N(CC)CC)cc2oc1=O | -2 | -16%[46.1 µM] | -2% | 22µM*
O=C1CCCC2=C1C(c1cccs1)Nc1ccccc1N2 (stereo not drawn) | -1 | 8% | 6% | 20µM*
Cc1cccc(C)c1Nc1sc(C(=O)c2ccccc2)c(N)c1S(=O)(=O)c1ccccc1 | / | / | / | -6%
O=C1CCCN1CCC12CC3CC(CC(C3)C1)C2 | -2 | -5% | 40µM* | 2%
